Source: PubChem BioAssay
CSC inhib: blocks cancer stem cells | AID 2717 | cancer stem cell-like cells viability, luminescence | inhibition, % at 7.5 µM | 300,000 tested, 1.1% active; in the data active means inhibition above about 75%; tested in HMLE shEcad cells
Gli-Sufu antag: Gli-Sufu pathway antagonism. 340,000 tested, 0.74% active. inhibition, % at 5 µM. Sufu-KO-LIGHT fibroblasts, Gli luciferase reporter luminescence;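 active means inhibition above about 55%, limit read from the data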;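 further: 0% = DMSO-treated cells and 100% = wells with medium but no cells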
697 NFkB inh: inhibitors of the PMA/ionomycin-induced NF-kB reporter in 697 B cells. 330,000 tested, 0.33% active. 697 B-cell NF-kB luciferase reporter, 16 h. inhibition, % at 4 µM; in the data active means inhibition above about 35%
Mdm2-MdmX inh: disrupts the human Mdm2-MdmX interaction | SaOS-2 split-luciferase Mdm2/MdmX complementation, luminescence | inhibition, % at 8 µM | 330,000 tested, 3% active | AID 485346;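 active means inhibition of at least 50% at 8 µM in the primary screen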
Target sequence (O15151 whole entry, looked up): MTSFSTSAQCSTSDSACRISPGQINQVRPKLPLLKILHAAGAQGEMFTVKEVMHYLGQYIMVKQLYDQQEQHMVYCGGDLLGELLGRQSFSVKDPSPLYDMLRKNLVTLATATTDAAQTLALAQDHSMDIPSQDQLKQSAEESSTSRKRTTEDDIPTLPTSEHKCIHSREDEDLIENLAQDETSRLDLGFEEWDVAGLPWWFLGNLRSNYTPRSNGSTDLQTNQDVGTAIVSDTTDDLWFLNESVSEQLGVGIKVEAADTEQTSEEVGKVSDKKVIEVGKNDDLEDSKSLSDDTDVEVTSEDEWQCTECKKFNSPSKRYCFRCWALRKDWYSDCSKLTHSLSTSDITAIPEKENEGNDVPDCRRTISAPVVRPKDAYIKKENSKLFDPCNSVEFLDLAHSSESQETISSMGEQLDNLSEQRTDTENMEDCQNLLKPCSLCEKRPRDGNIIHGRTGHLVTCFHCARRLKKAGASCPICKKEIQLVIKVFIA
Target sequence (Q00987 whole entry, looked up): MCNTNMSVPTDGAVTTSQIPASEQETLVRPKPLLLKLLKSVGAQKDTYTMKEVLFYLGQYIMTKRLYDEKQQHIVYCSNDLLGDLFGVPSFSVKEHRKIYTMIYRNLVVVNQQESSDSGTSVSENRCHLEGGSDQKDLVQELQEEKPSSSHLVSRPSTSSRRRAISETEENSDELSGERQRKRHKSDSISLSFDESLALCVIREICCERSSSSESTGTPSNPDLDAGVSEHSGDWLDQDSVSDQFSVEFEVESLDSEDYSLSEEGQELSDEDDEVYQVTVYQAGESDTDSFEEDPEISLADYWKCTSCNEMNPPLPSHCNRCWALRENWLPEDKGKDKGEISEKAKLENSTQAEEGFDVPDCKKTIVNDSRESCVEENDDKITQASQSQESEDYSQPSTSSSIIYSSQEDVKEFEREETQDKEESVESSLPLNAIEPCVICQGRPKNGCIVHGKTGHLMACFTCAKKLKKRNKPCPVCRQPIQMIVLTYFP
Jurkat NFkB inh: lowers PMA/ionomycin-induced NF-kB signal in Jurkat cells; PMA/ionomycin-induced NF-kB luciferase reporter, luminescence; inhibition, % at 4 µM; 330,000 tested, 0.53% active; AID 435003; in the data active means inhibition above about 50%
Beta cell apopt: blocks beta cell apoptosis. INS-1E cytokine-induced death, ATP luminescence, 48 h; percent of positive-control rescue, neutral wells zero. protection from apoptosis, % (concentration not given with the values). 300,000 tested, 0.8% active. AID 435005;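 active means Every replicate reaches about 75%, or at least half do and their mean reaches it too, limit read from the data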;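 further: 0% = cytokine-treated negative control wells and 100% = positive control rescue; higher means more ATP so stronger rescue from cytokine killing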
Mdm2 MdmX conf: confirmation of human Mdm2/MdmX interaction inhibitors. 10,000 tested, 55% active. Mdm2-MdmX binding, luminescent assay. AID 489028. inhibition, % at 8 µM. shares compounds with Mdm2-MdmX inh; in the data active means inhibition above about 40%
Full FLuc ctr: full-length luciferase inhibition in Mdm2/MdmX counter-screen; shares compounds with Mdm2-MdmX inh; inhibition, % at 8 µM; SaOS-2 full-length luciferase counterscreen, luminescence; 6,200 tested, 77% active;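 active means mean inhibition at 8 µM reaching about 37%, which flags the compound as non-specific, limit read from the data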;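 further: p53-null SaOS-2 cells with luciferase driven by a doxycycline-inducible promoter; compound on cells about two nights before reading with doxycycline added after day one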
The depositor's hits bear a star. Hits are enriched below; roughly 4.5% of the tested compounds scored in any of these assays.

NC(N)=NN=C1c2ccccc2-c2ccccc21 was read as CSC inhib -10.5, Gli-Sufu antag 17.0, 697 NFkB inh 1.0, Mdm2-MdmX inh -7.9, Jurkat NFkB inh -12.6 and Beta cell apopt 9.6.
Cc1nc2cc(N3CCCCC3)c(NC(=O)c3ccncc3)cc2c(=O)n1Cc1ccc(Cl)cc1 was read as CSC inhib -3.6, 697 NFkB inh -35.1, Mdm2-MdmX inh 89.3*, Jurkat NFkB inh -20.1, Beta cell apopt 44.8 and Mdm2 MdmX conf -2.7.
`O=C(O)c1cc(=O)[nH]c2ccccc12` gave Gli-Sufu antag -3.2.
For COc1ccc(NC(=O)C(=O)NCCC2CCCCN2S(=O)(=O)c2ccccc2)cc1 (stereo not given) the results were CSC inhib 3.1, Gli-Sufu antag -3.9, 697 NFkB inh -58.5, Mdm2-MdmX inh 55.1*, Jurkat NFkB inh 30.3, Mdm2 MdmX conf 78.7* and Full FLuc ctr 56.1*.
`COc1ccc(Br)cc1C(C[N+](=O)[O-])c1c(N)n(C)c(=O)n(C)c1=O` (stereo not given) gave CSC inhib 83.4*, Gli-Sufu antag 7.2, 697 NFkB inh 19.1, Mdm2-MdmX inh 50.5*, Jurkat NFkB inh 5.3, Beta cell apopt 43.5 and Mdm2 MdmX conf 9.4.
`CCOc1ccc(S(=O)(=O)Nc2cc(NS(=O)(=O)c3ccc(OCC)cc3)cc(C(=O)O)c2)cc1` gave CSC inhib -1.7, Gli-Sufu antag -2.7, 697 NFkB inh 8.1, Mdm2-MdmX inh -9.8, Jurkat NFkB inh -6.1 and Beta cell apopt -0.1.
Screening Cc1c(CN(C)C)c2c(n1Cc1ccccc1)C(=O)c1ccc(Br)cc1-2 returned CSC inhib 12.9, Gli-Sufu antag 14.2, 697 NFkB inh 14.0, Mdm2-MdmX inh 77.1*, Jurkat NFkB inh 7.0, Beta cell apopt 11.0, Mdm2 MdmX conf 60.7* and Full FLuc ctr 29.6.
Screening CCSc1ncc(/C=N/Nc2ccccc2)n1C returned CSC inhib -2.7, Gli-Sufu antag -14.2, 697 NFkB inh -6.6, Mdm2-MdmX inh 0.1, Jurkat NFkB inh -32.2 and Beta cell apopt -8.7.
Screening CCOc1ccccc1CNC(=O)C1CCCN(c2nnc(C)c3c(C)n(-c4ccccc4)nc23)C1 (stereo not given) returned CSC inhib -26.7, Gli-Sufu antag 44.0, 697 NFkB inh -41.8, Mdm2-MdmX inh 89.7*, Jurkat NFkB inh -3.7, Beta cell apopt 35.5, Mdm2 MdmX conf 40.6* and Full FLuc ctr 33.6.
`CC(C)NS(=O)(=O)c1ccc(NC(=O)C(C)OC(=O)CCC2CCCC2)cc1` (stereo not given) gave CSC inhib -6.3, Gli-Sufu antag 11.2, 697 NFkB inh 15.3, Mdm2-MdmX inh -10.9, Jurkat NFkB inh 11.2 and Beta cell apopt -2.6.
`O=C(NCC1CCCCC1)C1(CC2CC(c3ccc(Cl)cc3)=NO2)CCNCC1` (stereo not given) gave CSC inhib 9.8, Gli-Sufu antag 11.0, 697 NFkB inh 18.3, Mdm2-MdmX inh 66.5*, Jurkat NFkB inh -5.1, Beta cell apopt -8.1 and Mdm2 MdmX conf 25.9.
O=C(c1ccc(F)cc1)c1ccc(N2CCCCC2)cc1 was read as CSC inhib 0.9, Gli-Sufu antag -63.6, 697 NFkB inh -91.2, Mdm2-MdmX inh -120.8, Jurkat NFkB inh -84.2 and Beta cell apopt -1.0.
`Cn1c(-c2ccccc2)c(/C=N/NC(=O)c2cccnc2)c2ccccc21` gave CSC inhib -10.9, Gli-Sufu antag -20.3, 697 NFkB inh -3.5, Mdm2-MdmX inh 34.5 and Jurkat NFkB inh 5.5.
For CN1CC(c2ccccn2)C2(SC(=S)N(Cc3ccccc3)C2=O)C12C(=O)Nc1ccccc12 (stereo not given) the results were CSC inhib 28.1, Gli-Sufu antag 5.1, 697 NFkB inh 6.2, Mdm2-MdmX inh 20.8, Jurkat NFkB inh 9.2 and Beta cell apopt 6.0.
For Nc1nc(SCc2ccc(Cl)cc2Cl)nc2nc3c(cc12)CCCC3 the results were CSC inhib 23.2, Gli-Sufu antag 14.8, 697 NFkB inh 10.3, Mdm2-MdmX inh 57.4*, Jurkat NFkB inh 16.0, Beta cell apopt 13.5 and Mdm2 MdmX conf 24.9.
`CCCSc1ccc([C@@H]2[C@H]3C(=O)N(CC)C(=O)[C@H]3[C@]3(C(=O)OC)CCCCN23)cc1` gave CSC inhib 10.5, Gli-Sufu antag 4.1, 697 NFkB inh -1.8, Mdm2-MdmX inh -0.5, Jurkat NFkB inh -0.6 and Beta cell apopt -1.1.
Screening COc1cc(C#Cc2c(-c3cncn3C)n(C)c3ccc(-c4ccc(OC)nc4)cc23)cc(OC)c1 returned CSC inhib 84.2*, Gli-Sufu antag 20.8, 697 NFkB inh 2.8, Mdm2-MdmX inh 68.8*, Jurkat NFkB inh 14.5, Beta cell apopt 17.6, Mdm2 MdmX conf 36.1 and Full FLuc ctr 58.0*.
FC(F)(F)c1cc(CCN2CCNC[C@@H]2Cc2ccccc2)cc(C(F)(F)F)c1 was read as CSC inhib 77.0*, Gli-Sufu antag 30.7, 697 NFkB inh -8.2, Mdm2-MdmX inh 50.7*, Jurkat NFkB inh -2.9, Beta cell apopt 18.2 and Mdm2 MdmX conf 19.8.
For CC[C@@H](C)[C@H](CN[C@H](CNC)C(C)C)NC[C@@H](C)c1ccc(CC(C)C)cc1 the results were CSC inhib 45.5, Gli-Sufu antag 10.8, 697 NFkB inh 10.4, Mdm2-MdmX inh 98.2*, Jurkat NFkB inh 0.2, Beta cell apopt 19.1, Mdm2 MdmX conf 100.0* and Full FLuc ctr 52.3*.
`Cc1cccc(N(C(=O)c2snc(C(N)=O)c2N)C(C(=O)NCC2CCCO2)c2ccc3ncccc3c2)c1` (stereo not given) gave CSC inhib 7.9, Gli-Sufu antag -15.8, 697 NFkB inh -6.5, Mdm2-MdmX inh -13.0, Jurkat NFkB inh -19.7 and Beta cell apopt 9.3.
For O=C(Nc1ccc(N2CCOCC2)cc1)c1cnccn1 the results were CSC inhib -9.4, Gli-Sufu antag -23.6, 697 NFkB inh -19.3, Mdm2-MdmX inh 53.8*, Jurkat NFkB inh 8.2 and Mdm2 MdmX conf 32.2.
For COc1ccc(CCNC(=S)Nc2cccc3ccccc23)cc1 the results were CSC inhib 14.6, Gli-Sufu antag -2.9, 697 NFkB inh -8.4, Mdm2-MdmX inh 64.3*, Jurkat NFkB inh -1.9, Beta cell apopt 8.9 and Mdm2 MdmX conf 32.5.
Screening Cc1ccc(C)c(C(=O)CN2C(=O)c3ccccc3S2(=O)=O)c1 returned CSC inhib -4.7, Gli-Sufu antag 26.7, 697 NFkB inh -47.7, Mdm2-MdmX inh 67.5*, Jurkat NFkB inh -13.8, Beta cell apopt -5.4, Mdm2 MdmX conf 59.5* and Full FLuc ctr 99.6*.
`CCOC(=O)c1c(C)oc2c1c1c(c3ccccc32)OCN(Cc2cccnc2)C1` gave Gli-Sufu antag 21.7.
Screening CC(=O)c1ccc(N2CCN(c3ccc(S(=O)(=O)NCCN(C)C)cc3[N+](=O)[O-])CC2)cc1 returned CSC inhib 36.4, Gli-Sufu antag 5.7, 697 NFkB inh -35.8, Mdm2-MdmX inh 15.0, Jurkat NFkB inh 2.6 and Beta cell apopt 8.2.
